Laboratory results taken from PubChem BioAssay (NCI).
Compounds without any hit were thinned out: in the full panel of roughly 83,000, 20% have a hit.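 Growth was measured after 48 h exposure to one concentration of compound in 96-well plates. Values under 10 count as active.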 A number with no mark means an inactive call. Calls of active or inactive are those of the source.

system: SNB-75 CNS; test: NCI-60 one-dose screen, 48 h (100 = growth as untreated, 0 = no growth, -100 = all killed); settings: 10 µM

Structure (SMILES)	growth
NC1=CC(=O)C(=O)c2cccnc21	45.5%
Cc1cn(-c2cc(F)cc(NC(=O)c3ccc(C)c(Nc4nccc(-c5cccnc5)n4)c3)c2)cn1	-20.8% (active)
C/C(=C/CCC(C)[C@@H]1CC[C@]2(C)C3=C(CC[C@@]12C)[C@@]1(C)CCC(=O)C(C)(C)[C@@H]1CC3)C(=O)O (stereo not given in full)	-68.1% (active)
CCOC(=O)CN(c1sc(C)c(C)c1C(=O)OCC)S(=O)(=O)c1ccc(C)cc1	91.7%
Cc1c2c[n+](C(C)C)ccc2c(C)c2c1[nH]c1ccccc12	41%
CC(C)C1=C(O)C2=C(C(=O)C1=O)[C@@]1(C)CCCC(C)(C)[C@@H]1CC2	78.5%
CN(C)CCC1(c2ccccc2)CCN(C)C1=O (stereo not given)	95.8%
COc1ccc(/C(C#N)=C/c2ccccc2OC)cc1	28.4%
COc1cc2c(cc1NC(=O)C(Cl)Cl)-c1ccc(NC(=O)C(Cl)Cl)cc1C2	-29.6% (active)
Cn1c2ccccc2c2c3[nH][nH]c(=O)c3c3c4ccccc4[nH]c3c21	37.2%
COc1ccc(-c2nn(-c3cccc(Cl)c3)cc2-c2cc(-c3ccccc3)nc(N)n2)cc1	89.9%
COc1ccc(C(=O)c2ccccc2CN2C(=O)c3ccccc3C2=O)cc1	92%
COc1ccc(-c2nn(-c3cccc(Cl)c3)cc2-c2nc(N)[nH]c(=O)c2C#N)cc1	68.9%
O=C1/C=C/[C@@H](O)[C@@H]2C[C@@H](O)C[C@H]2/C=C/CCC[C@H](C(F)(F)F)O1	39.1%
O=c1cn[nH]c2ccc(Br)cc12	96.2%
Cc1c2cnccc2c(C)c2c1oc1ccccc12	106%
COC(=O)C1OC1c1cc([N+](=O)[O-])ccc1OC (stereo not given)	90.6%
CCc1ccc(C2=NN(c3ccc(S(C)(=O)=O)cc3)C(=O)CC2)cc1	16.7%
COc1cc2c(cc1NC(=O)C(F)(F)F)-c1ccc(NC(=O)C(F)(F)F)cc1C2	-1.06% (active)
Cc1ccc(S(=O)(=O)N/N=C2\CCCc3ccccc32)cc1	92.4%

Structure (SMILES)	growth
O=C(c1ccccc1)N(C(=O)c1ccccc1)N1CCCC1	87.3%
CCOC(=O)C1C(C(=O)OCC)C2C(=O)C3C(C(=O)OCC)C(C(=O)OCC)C3C(=O)C12 (stereo not given)	99.9%
COc1ccc(-c2nn(-c3cccc(Cl)c3)cc2-c2cc(-c3ccccc3)[nH]c(=O)c2C#N)cc1	38.4%
CN(C)c1ncnc2c1nnn2C1OC(CO)C(O)C1O (stereo not given)	28.3%
COc1ccccc1-n1c(-c2sc(NC(C)=O)nc2C)n[nH]c1=S	86.4%
CC(C)(C)OC(=O)CC(S(=O)(=O)c1ccccc1)S(=O)(=O)c1ccccc1	99.2%
O=C1/C(=C/c2cccc(F)c2)Cc2ccccc21	89.4%
COc1ccc(/C(=N\N)C(=O)c2ccccc2)cc1 (tested in a mixture with another compound)	93.2%
O=C(Nc1cc([N+](=O)[O-])c2[nH]c(=O)c3ccccc3c2c1)C(F)(F)F	89.3%
N#CC1=CC2CN(Cc3ccccc3)C1C1C(=O)N(c3ccccc3)C(=O)C21 (stereo not given)	91.1%
CCN(CCCNc1cc2c(c(N)c1S(=O)(=O)O)C(=O)c1ccccc1C2=O)c1ccccc1	88.3%
O=C1NC(=O)c2c(CCCSc3nc4ccccc4c(=O)n3CCc3ccccc3)cccc21	82.8%
COc1ccc(-c2nn(-c3cccc(Cl)c3)cc2-c2c(C#N)c(N)n(N)c(=O)c2C#N)cc1	48.6%
Nc1nc(-c2cccnc2)nc2c1sc(=S)n2-c1ccccc1	94.9%
CCOC(=O)C1=CSC2=NC3=C(CCC/C3=C\c3cc(OC)c(OC)c(OC)c3)C(c3cc(OC)c(OC)c(OC)c3)N12 (stereo not given)	39.1%
CCOC(=O)C1=CSC2=NC3=C(CCC/C3=C\c3ccc(Cl)cc3)C(c3ccc(Cl)cc3)N12 (stereo not given)	86.4%
O=C1CCn2c1c(O)c1ccccc1c2=O	86.6%
Cc1ccc(-c2c3c(N)nc(-c4cccnc4)nc3nc3c2c(C)nn3-c2ccccc2)cc1	-0.959% (active)
COc1ccc(-c2nn(-c3cccc(Cl)c3)cc2-c2c(C#N)c(=O)n3[nH]c(-c4ccccc4)nc3c2C#N)cc1	80.3%
CCOC(=O)/C(=C(\C)N)C1CC(=O)NC1=O (stereo not given)	95.1%
